Assay results: the OligoGym collection

molecular target: C8B; assay: pooled miR-30 sensor sort-seq; sequence = guide strand; details: shRNA
Note: reference of the scale not given here.

| Sequence | sensor-assay potency score (higher = more potent) |
| --- | --- |
| TTTGCCTACAGACACACCCAGA | -0.947 |
| TAAGAGTATAATCTCCTCTCTC | 0.0444 |
| TTTGTCTTGTCTTACGTCTTCC | -0.213 |
| TAACTCTCTGAAGGAACTCGTA | -1.02 |
| AACACAGTCTTCGACTTCCTTG | -0.726 |
| TTGTCAGAGAAGTTGCACGGTT | -0.544 |
| TTCCTTCTGGAACTCCTCCAGT | -0.414 |
| TTACACACCTTCCTGTCTGTGC | 0.539 |
| TAGTATGAGAGAATCGTTTGGT | 0.49 |
| TAAAACCAAAACTGAAACCAGA | -0.722 |
| TTCTACAGTTTGCTTCATCTGA | -0.199 |
| TTGACTTCCGCATGGTCTGTTG | -0.312 |
| TAGCTTTCCACATTGTAGGGCT | 0.376 |
| TAATATAGTGTTTGCCTCGATC | -0.751 |
| TATTTTAAAACCAAAACTGAAA | -1.26 |
| TTGTTGACTGCATTTGACCCAA | -0.397 |
| TAACACAGTCTTCGACTTCCTT | -0.392 |
| TAGGGCTTCCTAAACCTCGTGT | 0.733 |
| TTTTAGTATGAGAGAATCGTTT | -0.743 |
| TTTAGTATGAGAGAATCGTTTG | -0.791 |

molecular target: C8orf37; assay: as above; details: shRNA

| Sequence | sensor-assay potency score (higher = more potent) |
| --- | --- |
| TTGCTTTGAGTTGATGAGGTAA | -0.541 |
| TACATGATCTTCCTTAGTCCAT | -0.774 |
| ATATTGTGCATAACATTGCTTT | -0.312 |
| TTCTTCTTTATCAACTTTGCTT | -0.238 |
| TTGATGAGGTAAGATCAGCTAT | -0.469 |
| TTAATTTGTGAAATTCTGGCAT | 0.766 |
| TCTTCTTTATCAACTTTGCTTT | -0.627 |
| TAAGACTGTCAAGATCATCTTC | 0.587 |
| TAATTTGTGAAATTCTGGCATG | -0.39 |
| TTATAATACATGATCTTCCTTA | 0.582 |
| TTTAACTGCTACAAGTTGGGGA | 0.583 |
| TTAAATGTTTCTGTTGATCTGA | 0.482 |

molecular target: C8orf86; assay: as above; details: shRNA

| Sequence | sensor-assay potency score (higher = more potent) |
| --- | --- |
| TTGTCTCTCTGTTCGCTGCTCA | 0.291 |
| TTGCTTCTAATCAACTCCTCAG | -0.327 |
| TAATCAACTCCTCAGCTGGGAG | -1.02 |
| TAATTCAGGAGTTCTGGGCGGG | 0.0945 |
| TTGAAGAAACCACAGATGCGAG | -0.899 |
| TCTTTGTCTCTCTGTTCGCTGC | -0.625 |
| TTCTAATCAACTCCTCAGCTGG | -0.81 |
| TTTCCTTCCCTTCTGTCCCAAA | -1.07 |
